Compound activity: PubChem BioAssay, National Center for Advancing Translational Sciences (NCATS)
Shown are actives, neighbours in structure and some others; about 21% of the full set was active somewhere.
Shiga toxin inh: A qHTS for Small Molecule Inhibitors of Shiga Toxin; 290,000 compounds, 9.2% hits; Vero cells, Shiga toxin protein synthesis inhibition reporter; inhibition, % at 38.7 µM; in the data active = inhibition mostly above about 28%, no sharp cut-off; inactive = mostly below about 43%
Pf growth 48h: Primary qHTS for delayed death inhibitors of the malarial parasite plastid, 48 hour incubation; P. falciparum luciferase growth in erythrocytes, 48 h; Potency, µM (titrated, usually from 28.7 µM), hits mostly inhibitors; 310,000 compounds, 5.9% hits; AID 504832, 2011
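Luminescence readout; reporter = integrated firefly luciferase in P. falciparum. RBC culture at 2% hematocrit, 0.1% parasitemia final, 37 C/5% CO2; decreased signal taken as growth inhibition.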
Pf growth 96h: Primary qHTS for delayed death inhibitors of the malarial parasite plastid, 96 hour incubation. P. falciparum luciferase reporter growth, 96 h. Potency, µM (doses to about 28.7 µM), hits mostly inhibitors. 320,000 compounds, 6.9% hits. AID 504834, 2011
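Two parasite generations (96 h, 37 C, 5% CO2) of compound exposure in infected erythrocytes (0.05% parasitemia, 2% hematocrit). Luciferase-reporter P. falciparum; decreased luminescence indicates inhibited growth, aimed at apicoplast-acting delayed death.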
CHX counter: Cycloheximide Counterscreen for Small Molecule Inhibitors of Shiga Toxin | AID 2314, 2010 | max response, % | 300,000 compounds, 12% hits | cell reporter, cycloheximide protein synthesis inhibition counterscreen; in the data active = max response mostly above about 13%, no sharp cut-off; inactive = mostly below about 14%; note: read at 38.3 µM for the half of the compounds with a filed dose
NS1 function inh: qHTS Assay for Inhibitors of Influenza NS1 Protein Function; Potency, µM (highest dose often 46.1 µM); 270,000 compounds, 0.4% hits; calls by dose curve; note: actives are rising curves; nearly all actives have a fitted effect of over 50% in size
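OD600 was taken as the measure of yeast growth restored by compound in an NS1-expressing S. cerevisiae strain. Cells had been washed out of glucose medium and diluted 1:100 into galactose -URA medium, pH 6.0.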
Sm TGR block: qHTS Assay for the Inhibitors of Schistosoma Mansoni Peroxiredoxins | AID 485364, 2010 | purified TGR, DTNB reduction, TNB absorbance 405 nm | Schistosoma mansoni thioredoxin glutathione reductase (TGR), Q962Y6 | Potency, µM (highest dose often 114 µM), usual class: inhibitors | 360,000 compounds, 3% hits; note: nearly all actives have a fitted effect of over 60% in size
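First, TGR (20 nM dispensed) and NADPH were mixed with compound. Second, a 15 min room-temperature incubation followed. Third, further NADPH and then DTNB were added to start the reaction. Finally, TNB absorbance was monitored kinetically.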
Large screens that a line does not name were inactive; ! = not active in a repeat. Unless noted, calls come from the whole dose curve; as a rule, active = well fitted curve in the direction sought with a large enough effect; inconclusive = small, poorly fitted or top-dose-only effect, or another doubt; inactive = no such curve, though single readings can be large; an effect the other way counts as inactive or inconclusive.

Cc1ccc(Nc2cc(C)nn2-c2nc(C)cc(=O)[nH]2)cc1	Pf growth 48h inconclusive
COc1ccc(Sc2ccc(/C=C3\C(=O)NN(c4ccccc4)C3=O)o2)cc1	none
OCCNc1ncnc2c1c(-c1ccccc1)c(-c1ccccc1)n2Cc1ccco1	Sm TGR block inconclusive (no result: Pf growth 48h)
CCC(NC(=S)NC1CCCCC1)c1ccc(C)cc1 (stereo not drawn)	Pf growth 48h inconclusive, Pf growth 96h 7.38µM
Cc1cccc(-n2cc(CNCCN3CCOC3=O)c(-c3cccc(F)c3)n2)c1	none
CC1CCc2nn(CC(=O)N3CCCCCC3)cc2C1 (stereo not drawn)	none
O=C(Cc1c(F)cccc1Cl)Nc1cc(S(=O)(=O)N2CCCCC2)ccc1N1CCOCC1	Pf growth 48h 12µM, Pf growth 96h inconclusive
O=c1c2cc(F)ccc2sn1-c1ccc(F)cc1	Pf growth 48h 4.15µM (no result: Shiga toxin inh, CHX counter, NS1 function inh)
Cc1ccccc1[C@@]1(C)ON(c2ccccc2C(F)(F)F)C1=O	Pf growth 48h 1.7µM, Pf growth 96h 1µM (no result: Shiga toxin inh, CHX counter, NS1 function inh)
CCOC(=O)c1ccc(Cl)c(NC(=O)c2cccnc2)c1	none
CCC(CC)C(=O)c1c[nH]c(C(=O)NCc2ccccc2OC)c1	none
CSc1cccc(NC(=O)Cn2ncn3c(cc4ccccc43)c2=O)c1	none (no result: Shiga toxin inh, Pf growth 48h, Pf growth 96h, CHX counter, NS1 function inh)
CCC1=Nc2cc(C(=O)NCc3ccco3)ccc2Sc2ccccc21	Pf growth 48h 7.4µM, NS1 function inh inconclusive, Sm TGR block inconclusive
CN(C)CCNc1nc2sc3c(c2c(=O)n1CCc1ccccc1)CCCCC3	Pf growth 48h 2.1µM, Pf growth 96h 2.3µM
Cc1c(NC(=O)CNCc2ccc3c(c2)OCO3)c(=O)n(-c2ccccc2)n1C	none
C=CCCCCCCCCCBr	none (no result: Pf growth 48h, Pf growth 96h, NS1 function inh, Sm TGR block)
COc1ccc(CN(C(=O)c2snc(C(N)=O)c2N)C(C(=O)NC2CCCC2)c2ccc(OC)cc2)cc1 (stereo not drawn)	Pf growth 48h inconclusive
Cc1ccc(C(=O)CC(=O)c2cc(Cl)ccc2O)cc1	Shiga toxin inh 121, Pf growth 48h inconclusive, CHX counter 35 (no result: Pf growth 96h)
COc1ccc(C(=O)[C@H](Br)[C@H](Br)C(=O)O)cc1	none (no result: Shiga toxin inh, Pf growth 48h, Pf growth 96h, CHX counter, Sm TGR block)
Cc1ccc(Cl)cc1NC(=O)c1oc2ccc(S(=O)(=O)N3CCC4(CC3)OCCO4)cc2c1C	none (no result: Shiga toxin inh, Pf growth 48h, Pf growth 96h, CHX counter, NS1 function inh)
Cc1ccc2nc(CN3CCN(C(=O)Nc4ccc(C)c(F)c4)CC3)oc2c1	none (no result: Shiga toxin inh, Pf growth 48h, Pf growth 96h, CHX counter, NS1 function inh)
O=C(NCC(c1ccco1)N1CCCC1)c1ccccc1Sc1ccc(C(F)(F)F)cc1[N+](=O)[O-] (stereo not drawn)	Pf growth 48h inconclusive, Pf growth 96h inconclusive (no result: Shiga toxin inh, CHX counter, NS1 function inh)
COc1cc(/C=N/NC(=O)c2cc(O)cc(O)c2)ccc1OC(=O)c1ccccc1	Pf growth 96h inconclusive
COc1cccc(-n2c(SCc3cccc(C)c3)nc3c([nH]c4ccccc43)c2=O)c1	none (no result: Shiga toxin inh, Pf growth 48h, Pf growth 96h, CHX counter, NS1 function inh)
CN1C(=O)CC(c2cn(Cc3ccccc3)c3ccccc23)C1=O (stereo not drawn)	Pf growth 48h inconclusive, Pf growth 96h 2.6µM
NCC(O)(CS(=O)(=O)O)c1ccc(Cl)cc1 (stereo not drawn)	none (no result: Shiga toxin inh, Pf growth 48h, Pf growth 96h, CHX counter, Sm TGR block)
Cc1ccc(C)c(NC(=O)C2CC3CCC2C3)c1 (stereo not drawn)	CHX counter 14
CCN(CC)S(=O)(=O)c1ccc2nc(NC(=O)c3ccco3)sc2c1	Shiga toxin inh 78, CHX counter 29 (no result: NS1 function inh)
COCCC(=O)N1CCc2ccc(NC(=O)c3ccc(C(F)(F)F)cc3)cc2C1	Shiga toxin inh 26
CCc1nnc(NS(=O)(=O)c2ccc(NC(=O)c3ccc(S(=O)(=O)N(CC)CC)cc3)cc2)s1	Pf growth 48h 13.1µM
O=C(NCc1ccco1)c1ccc(-c2ccccc2Cl)o1	CHX counter 43.2, Sm TGR block 25.1µM (no result: NS1 function inh)
Cc1ccc2[nH]c3c(c2c1)CCCC3NCCO (stereo not drawn)	Pf growth 48h inconclusive, Pf growth 96h inconclusive (no result: Shiga toxin inh)
Cc1sc2ncn(/N=C/c3ccco3)c(=O)c2c1C	Shiga toxin inh 53.8, CHX counter 38.7
O=C1CS/C(=N/N=C\c2ccn[nH]2)N1	Pf growth 96h 1.9µM
O=C(O)Cc1sc(-c2ccccc2)nc1-c1ccccc1	none
N#C/C(=C\c1ccccn1)c1nc2ccccc2s1	Shiga toxin inh 57, Pf growth 96h inconclusive, CHX counter 35, Sm TGR block inconclusive
COC(=O)C1CCCN1S(=O)(=O)c1ccc2ccccc2c1 (stereo not drawn)	Pf growth 48h 10µM (no result: Pf growth 96h)
O=C(COc1cc(F)ccc1[N+](=O)[O-])Nc1ccc(N2CCCCC2)cc1	Pf growth 48h inconclusive (no result: Shiga toxin inh, CHX counter, NS1 function inh)
CCC(C)(C(=O)Nc1ccccc1C)N(C(=O)CNC(C)=O)c1ccccc1C (stereo not drawn)	none
CC1CCN(S(=O)(=O)c2cn(CC(=O)N3CCN(c4cccc(C(F)(F)F)c4)CC3)cn2)CC1	none
Cc1ccc(NC(=S)NCC2CCCO2)cc1C (stereo not drawn)	none
Cc1cc(C)c(S(=O)(=O)N2CCC(N3CCN(Cc4ccccc4)C(=O)C3=O)CC2)c(C)c1	none (no result: Shiga toxin inh, Pf growth 48h, Pf growth 96h, CHX counter, NS1 function inh)
O=C(CCCOc1ccccc1)Nc1ncccn1	Shiga toxin inh 38, CHX counter 32
COC(=O)c1cccc(CSc2nnc(C)s2)c1	Shiga toxin inh 97, CHX counter 23
COc1ccccc1C(=O)N/N=C/c1cnc2ccccc2n1	Shiga toxin inh 125, CHX counter 59
COc1ccc(/C=C/C(=O)Nc2ccc(Cl)cc2Cl)cc1	none (no result: Shiga toxin inh, Pf growth 48h, Pf growth 96h, CHX counter, NS1 function inh)
O=C(Nc1ccc(Oc2cccnc2)cc1)C1CCN(Cc2cc(Cl)ccc2O)CC1	Pf growth 48h 1.3µM, Pf growth 96h inconclusive
COc1cccc(C(=O)Nc2ccc(N3CCN(Cc4ccccc4)CC3)cc2)c1	Shiga toxin inh 43, Pf growth 96h inconclusive (no result: Pf growth 48h)
O=c1c2c3c(sc2ncn1/N=C/c1ccco1)CCCC3	Shiga toxin inh 75.7 (no result: Pf growth 96h)
CCC1=Nc2cc(C(=O)NCc3ccco3)ccc2Sc2ccc(Cl)cc21	Pf growth 48h 1.5µM, Sm TGR block inconclusive
O=C(NC1CCCc2ccccc21)C1CCC(CNS(=O)(=O)c2cccc3nsnc23)CC1 (stereo not drawn)	Pf growth 96h 3.7µM (no result: Pf growth 48h)
COc1ccccc1CNC(=O)c1ccc(-c2ccccc2Cl)o1	Pf growth 96h 10.4µM, Sm TGR block inconclusive
